# Screening data: PubChem, National Center for Advancing Translational Sciences (NCATS)
# Sampled rows, rich in hits. Any-hit rate of the full collection: about 11%.
# NPSR antagonist = qHTS Assay for Antagonists of the Neuropeptide S Receptor: cAMP Signal Transduction; CHO-NPSR cells, cAMP TR-FRET, antagonist mode; Potency, µM (titrated, usually from 38.3 µM), inactives show top-dose activity change, negative = inhibition, most hits filed as inhibitors; actives 1% (n = 220,000); active means well fitted curve in the direction sought with a large enough effect; inconclusive means small, poorly fitted or top-dose-only effect, or another doubt; inactive means no such curve, though single readings can be large; an effect the other way counts as inactive or inconclusive; further: potency means the concentration at half of the fitted maximal effect; nearly all actives have a fitted effect of over 50% in size
# PNC inhibitor = High Content Assay for Compounds that inhibit the Assembly of the Perinucleolar Compartment; PC3M PTB-GFP, PNC prevalence imaging, 16 h; active compounds read low; AID 2417, 2010; activity change (PNC), negative = inhibition, % at 10 µM; actives 3.1% (n = 140,000);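 active means readout at or below -70, meaning at least 70% loss of cells showing the perinucleolar compartment, a nuclear body marking cancer cells; inconclusive means readout between -30 and a set limit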;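 further: plate controls were DMSO wells for no effect and camptothecin positive control wells for full effect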
#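 PC3M cells stably expressing PTB-GFP, 750–1000 cells/well, treated 16 h at 37 °C with compound (23 nl of library stock), in duplicate. After paraformaldehyde fixation and Hoechst stain, imaged at 20x; PNC prevalence scored by image analysis.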
# IMPase cell inh = qHTS Assay for Identifying the Cell-Membrane Permeable IMPase Inhibitors; 120,000 tested, under 10 active; Inositol monophosphatase 1 (Rattus norvegicus), P97697; CHO-M1 cells, IP1 accumulation, HTRF TR-FRET ratio; inhibition (IP1 accumulation), % at 46.1 µM; active means well fitted curve in the direction sought with a large enough effect in the signal ratio, not every such curve was filed as active; inconclusive means small, poorly fitted or top-dose-only effect, or a change in a side signal; inactive means no such curve, though single readings can be large or run the other way; the % refers to the signal ratio;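 further: cells stimulated with carbachol in lithium chloride buffer; plate controls were DMSO basal wells for no effect and reference inhibitor wells for full effect; higher means more IMPase inhibition seen as more IP1 and lower FRET ratio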
# Target sequence (P97697 whole entry, looked up): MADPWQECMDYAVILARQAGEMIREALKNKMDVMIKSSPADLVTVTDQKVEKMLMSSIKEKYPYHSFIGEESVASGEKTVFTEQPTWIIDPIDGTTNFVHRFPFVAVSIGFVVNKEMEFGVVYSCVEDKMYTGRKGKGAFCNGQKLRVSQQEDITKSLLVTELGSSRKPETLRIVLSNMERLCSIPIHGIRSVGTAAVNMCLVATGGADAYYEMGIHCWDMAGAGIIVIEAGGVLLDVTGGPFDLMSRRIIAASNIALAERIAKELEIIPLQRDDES
#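 Seeded CHO-M1 cells were dosed with compound at up to 46 uM, stimulated with carbachol for 30 min, then lysed in IP-One detection reagents. Higher IP1 lowers the TR-FRET signal.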
# HPGD inh = qHTS Assay for Inhibitors of HPGD (15-Hydroxyprostaglandin Dehydrogenase); 15-hydroxyprostaglandin dehydrogenase [NAD(+)] (Homo sapiens), P15428; purified HPGD, NADH fluorescence kinetic, PGE2 substrate; Potency, µM, for inactives: at the highest dose activity change, negative = inhibition, hits mostly inhibitors; actives 4.3% (n = 150,000); AID 894, 2007; further: potency means the concentration at half of the fitted maximal effect
#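 20 nM HPGD preincubated 15 min at room temperature with compound in 50 mM Tris-HCl pH 8, 0.01% Tween 20. Started with 1 mM NAD+ and 30 uM prostaglandin E2; NADH fluorescence (360/450 nm) read 5 times over 30-s intervals, last minus first.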
# ALDH1A1 inh = qHTS Assay for Inhibitors of Aldehyde Dehydrogenase 1 (ALDH1A1); Aldehyde dehydrogenase 1A1 (Homo sapiens), P00352; Purified ALDH1A1, NADH fluorescence, propionaldehyde substrate; Potency, µM (highest dose often 75.3 µM), for inactives: at the highest dose activity, negative = inhibition, most hits filed as inhibitors; actives 7.3% (n = 220,000);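 further: potency means the concentration at half of the fitted maximal effect; plate controls were no enzyme wells and a reference inhibitor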
# Target sequence (P00352 whole entry, looked up): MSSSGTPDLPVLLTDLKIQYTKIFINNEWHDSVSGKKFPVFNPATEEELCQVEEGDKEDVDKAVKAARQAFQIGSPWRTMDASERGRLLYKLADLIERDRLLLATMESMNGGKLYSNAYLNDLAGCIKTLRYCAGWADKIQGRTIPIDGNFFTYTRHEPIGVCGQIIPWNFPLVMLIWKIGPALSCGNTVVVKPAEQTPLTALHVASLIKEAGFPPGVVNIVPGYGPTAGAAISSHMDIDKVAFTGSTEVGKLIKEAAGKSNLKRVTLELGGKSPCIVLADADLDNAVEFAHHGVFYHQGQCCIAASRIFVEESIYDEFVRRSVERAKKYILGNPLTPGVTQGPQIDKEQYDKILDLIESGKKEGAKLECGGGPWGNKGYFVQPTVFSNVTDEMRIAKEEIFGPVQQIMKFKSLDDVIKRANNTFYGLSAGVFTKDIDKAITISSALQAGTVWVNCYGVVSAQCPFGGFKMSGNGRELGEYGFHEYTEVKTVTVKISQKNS
# IMPase Li inh = qHTS Assay for Identifying the Cell-Membrane Permeable IMPase Inhibitors: Potentiation with Lithium; actives 0.35% (n = 210,000); Potency, µM (top dose mostly 59.4 µM), inactives show top-dose activity, negative = IMPase inhibition, actives largely listed as inhibitors; AID 1457, 2008; CHO-M1 cells, IP1 TR-FRET (IP-One), carbachol + lithium; active means well fitted curve in the direction sought with a large enough effect; inconclusive means small, poorly fitted or top-dose-only effect, or another doubt; inactive means no such curve, though single readings can be large; an effect the other way counts as inactive or inconclusive;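 further: IP1 builds up when IMPase is blocked and the TR-FRET signal falls; potency means the concentration at half of the fitted maximal effect; plate controls were basal vehicle for no effect and high inhibitor control for full effect; nearly all actives have a fitted effect of over 50% in size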
#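 Lithium-sensitised IP1 accumulation assay; M1-expressing CHO cells treated 30 min at 37C with compound. Competitive antibody detection by time-resolved FRET followed a 10 min room-temperature lysis step.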
# The depositor's hits bear a star; ? = inconclusive; / = not tested or not shown; ! = not active in a repeat; [ ] = remark or other dose. Unless noted, the call rests on the fitted dose curve; in most records, active means well fitted inhibition curve with a large enough effect (not every such curve was filed as active); inconclusive means small, poorly fitted or top-dose-only effect, or another doubt; inactive means no such curve, though single readings can be large or run the other way. Unless noted, on the % scale 0 is the no-effect control and ±100 the full control effect.
SMILES,NPSR antagonist,PNC inhibitor,IMPase cell inh,HPGD inh,ALDH1A1 inh,IMPase Li inh
CCOC(=O)C1=C(CS(=O)(=O)c2ccccc2)NC(=O)NC1c1ccccc1 (stereo not given),-10.3%[46.1 µM],15.9,-0.7,-3.3%,-7.1%,8.3%[38.3 µM]
Cc1ccccc1C(=O)NCCSc1ccccc1,-9.5%[46.1 µM],?,2.9,20µM*,-0.6%,20.3%[38.3 µM]
Cc1cc(C(=O)N/N=C/c2ccncc2)c(C)o1,31.4%,/,/,/,/,/
COc1ccc(/C=N/n2c(-c3ccc(C)cc3)n[nH]c2=S)cc1OC,-53.4%,/,/,/,/,/
O=C(N/N=C/c1ccc(N2CCCCC2)o1)C(O)(c1ccccc1)c1ccccc1,-31.1%,?,/,31.6µM*,?,9.9%
C(=C\c1ccccc1)/CN1CCN(C(c2ccccc2)c2ccccc2)CC1,12.6µM*!,17.8,6.0,-7.7%,-3.0%,22.0%
FC(F)(F)c1ccccc1-c1nccc(N2CCNCC2)n1,/,/,/,/,15.4%,1.7%
CSc1ccc(S(=O)(=O)NCc2ccccc2)cc1,-5.1%[46.1 µM],-3.1,3.9,-24.3%,?,15.2%[38.3 µM]
Cc1cc(C)c(N(C(=O)CN2C(=O)c3ccccc3S2(=O)=O)C(C(=O)NCC2CCCO2)c2ccc(F)cc2)c(C)c1 (stereo not given),-4.7%,65.8,/,-2.7%,12.2%,-2.5%
O=C(NCc1cccc2ccccc12)Nc1ccccc1,-20.8%,/,/,/,1.4%,-0.8%
Cc1cccc(CCNC(=O)CC2C(=O)NCCN2Cc2ccc(F)c(F)c2)n1 (stereo not given),-2.1%,/,/,/,?,3.9%
Cc1ccc2[nH]c3c(NCCN4CCOCC4)ncnc3c2c1,0.3%[46.1 µM],-84.3*,6.8,-14.7%,-7.8%,29.3%[38.3 µM]
CCN(CC)c1ccc(C2N(C(=O)N3CCOCC3)CCN2S(=O)(=O)c2ccc(C)cc2)cc1 (stereo not given),-22.9%[46.1 µM],?,0.6,-2.6%,7.94µM*,18.5%[38.3 µM]
Cn1cc([N+](=O)[O-])c(C(=O)N/N=C/c2ccc3c(c2)OCO3)n1,4.5%,/,/,/,-4.9%,1.5%
COc1ccc(N=C2NC(=O)/C(=C/C=C/c3ccccc3)S2)cc1,-9.7%,/,/,/,/,/
N=c1nc(N2CCCCC2)cc(N)n1O,18.7%,-114.6*,5.3,-4.7%,-4.7%,4.4%
N#CCCSc1ccccc1NC(=O)c1ccc(S(=O)(=O)N2CCCC2)cc1,-10.4%[46.1 µM],?,2.7,11.2µM*,2.51µM*,23.9%[38.3 µM]
O=C(Nc1ccccc1C(=O)N1CCCC1)c1ccccc1,3.1%,-118.9*,4.7,-1.0%,5.5%,8.9%
CC(=O)N1CCc2cc(S(=O)(=O)NCCC(=O)N3CCN(c4ccccn4)CC3)ccc21,0.8%[46.1 µM],12.0,2.3,-9.3%,2.2%,-1.7%[38.3 µM]
COc1cc(C)ccc1OCCOc1c(C)cc(Cl)cc1Cl,-12.5%,-5.5,/,-12.6%,13.7%,13.8%
COC(=O)c1cc(-c2ccccc2)sc1N,29.4%[46.1 µM],1.0,-1.8,28.2µM*,?,2.6%[38.3 µM]
Cc1ccc2cc(C(c3nnnn3C3CCCC3)N3CCN(c4ccc(F)cc4)CC3)c(=O)[nH]c2c1 (stereo not given),?,-26.5,5.2,-24.7%,11.2µM*,8.2%
Cc1nn2c3c(cnc2c1-c1ccccc1)C(=O)CC(c1ccco1)C3 (stereo not given),-2.5%[7.67 µM],-20.4,12.9,-13.0%,25.1µM*,-5.5%[38.3 µM]
O=C(NC1CC1)C1=C[C@H](c2c[nH]c3ccccc23)C[C@H](OCCCCO)O1,7.7%,/,/,/,/,/
COc1ccc(/C=N/N2CCOCC2)cc1COc1ccc(Cl)cc1,-9.9%,-111.3*,/,-7.9%,3.0%,3.8%
SMILES,NPSR antagonist,PNC inhibitor,IMPase cell inh,HPGD inh,ALDH1A1 inh,IMPase Li inh
O=C(CCCn1c(=O)c2ccccc2n(Cc2ccccc2)c1=O)NCc1ccco1,-15.5%[46.1 µM],-3.4,3.6,?,?,-14.3%[38.3 µM]
CC(=O)N1C(=O)/C(=C2\SC(=S)N(c3c(C)n(C)n(-c4ccccc4)c3=O)C2=O)c2ccccc21,-12.6%[46.1 µM],-18.3,5.0,-4.3%,10µM*,3.8%
COc1ccc(CCNC(=O)c2cnn(-c3ccc(C)c(C)c3)c2NC(=O)c2ccco2)cc1OC,-5.5%[46.1 µM],-10.5,-19.1,-3.3%,-10.4%,-8.9%[38.3 µM]
COc1cccc(/C=C/C(=O)c2ccc(NS(=O)(=O)c3ccc(C)cc3)cc2)c1,?,?,/,-16.0%,-7.8%,4.5%
CC(C)CC(=O)NCc1ccc(F)cc1,4.1%[46.1 µM],51.2,4.6,15.8µM*,-5.5%,9.7%[38.3 µM]
C[C@H]1C=C(C(=O)N2CCOCC2)O[C@@H](OCc2ccc(CO)cc2)C1,-23.3%,/,/,/,4.0%,3.3%
COCC(=O)NCCc1ccc(S(N)(=O)=O)cc1,-5.2%[46.1 µM],29.4,-2.1,-5.2%,12.7%,-0.2%[38.3 µM]
COc1ccc(NC(=O)C2C3CCC(C3)C2C(=O)O)cc1OC (stereo not given),0.3%[46.1 µM],?,-0.6,-0.2%,-10.0%,26.4%[38.3 µM]
COc1cc(C(=O)Nc2nnc(C(C)(C)C)s2)c([N+](=O)[O-])cc1OC,12.2%,-3.2,/,20µM*,?,2.8%
Cc1ccc(C(O)(COC(=O)C(C)C)COC(=O)C(C)C)c(O)c1,-18.1%,/,/,/,7.94µM*,7.6%
CCC(C)(C)n1nnnc1C(c1cc2ccc(OC)cc2[nH]c1=O)N1CCc2ccccc2C1 (stereo not given),-16.4%[46.1 µM],-15.9,8.0,-14.7%,?,36.5%[38.3 µM]
CCOC(=O)N1CCN(C(=O)CN(C2CCCCC2)S(=O)(=O)c2ccc(C)cc2)CC1,?,?,10.3,1.3%,7.08µM*,49.6%[38.3 µM]
COc1ccc(CCNC(=O)c2ccco2)cc1OC,-3.5%,/,/,/,2.9%,-1.6%
c1ccc(-c2nc(CSc3nnnn3-c3ccccc3)cs2)cc1,?,?,4.4,-8.2%,14.1µM*,1.0%[38.3 µM]
CCSc1nnc(NC(=O)C(C(F)(F)F)C(F)(F)F)s1,-15.7%[46.1 µM],5.9,-0.4,3.55µM*,17.8µM*,2.9%[38.3 µM]
Cc1ccc(C)c(N2CCN(C(=O)CCNC(=O)Cn3ccc4ccccc4c3=O)CC2)c1,?,-10.4,3.7,?,0.7%,?
COc1ccc(S(=O)(=O)N2c3ccccc3OCC2c2ccccc2)cc1 (stereo not given),-15.7%[46.1 µM],-12.9,5.0,-1.4%,4.2%,7.8%
CO[C@@H]1COC(=O)CCC[C@@H](C)[C@H](OC)COC(=O)[C@H](Cc2ccccc2)NC(=O)C/C=C\[C@H]1C,/,/,/,/,0.0158µM*,/
CCOC(=O)c1ccc(-n2c(=S)sc3c(=O)[nH]c(C)nc32)cc1,-23.0%[46.1 µM],?,-5.7,6.31µM*,7.08µM*,-8.6%[38.3 µM]
O=C(c1ccccc1)N1CCCCC(S(=O)(=O)c2ccc3ccccc3c2)C1=O (stereo not given),-21.0%[46.1 µM],7.6,6.6,-5.4%,10µM*,0.2%[38.3 µM]
Cc1ccccc1C1NC(=S)NC2=C1C(=O)CCC2 (stereo not given),11.7%,/,/,/,22.4µM*,-5.8%
CCCCN1C(=O)C(O)(CC(=O)c2ccccn2)c2ccccc21 (stereo not given),9.3%,/,/,/,1µM*,2.8%
